# Reference: PubChem BioAssay (NCI)
# About 83,000 compounds went through this panel and 20% of them were active in at least one assay; those are over-represented in the sample as a whole.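 Percent growth is the endpoint: 0 to 100 indicates growth inhibition (40 means 60% inhibition), 0 means no net growth, and negative values indicate cell death.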 Values without a mark were called inactive. The source made the active and inactive calls. Rule for the calls: active = growth percent below 10; inactive = the rest.
# Test system: HCC-2998 colon
# Experiment: NCI-60 one-dose screen, 48 h (100 = growth as untreated, 0 = no growth, -100 = all killed)
# Conditions: 10 µM unless noted
row,SMILES,growth
1,COc1cc([N+](=O)[O-])c2ncccc2c1O,26.2%
2,Brc1ccc(-c2[nH]ncc2-c2c[nH]c3ccccc23)cc1,112%
3,COc1ccc(C2C(C#N)=C(N)Oc3c2ccc2ccccc32)cc1 (stereo not drawn),74.4%
4,CNc1ccc(Br)c2c1C(=O)c1ccccc1C2=O,109%
5,c1cc2[nH]ncc2cc1-c1nc2ccc3[nH]ncc3c2c2c1CCC2,73.7%
6,O=C(Nc1ccncc1)C(=O)c1cn(S(=O)(=O)c2ccccc2F)c2ccccc12,57.2%
7,O=C1/C(=C/c2ccc([N+](=O)[O-])cc2)CN(C(=O)CCN2CCC(=NO)CC2)C/C1=C\c1ccc([N+](=O)[O-])cc1,-72.2% (active)
8,O=C(O)COc1ccc(-c2cssc2=S)cc1,125%
9,N=C(N)c1ccc(-c2ccc(-c3ccc4ccccc4c3)s2)cc1,100%
10,CC(=O)OC[C@]12CC[C@H]3[C@@H](C[C@H]4O[C@]45CC=CC(=O)[C@]35C)[C@]1(O)CC[C@@]2(O)[C@@](C)(O)C1CC(C)=C(C)C(=O)O1 (stereo partly drawn),-82.8% (active)
11,Cc1ccc(-c2cc3nc(-c4ccccc4)nc(C(Cl)Cl)n3n2)cc1,-90.6% (active)
12,CCN(CC)c1ccc(N=O)cc1,86.5%
13,Oc1ccccc1/C=N/NC(=S)NC1CC2C=CC1C2 (stereo not drawn),66.5%
14,CCCCCCCCCCCC(=O)NCCC[N+](C)(C)CC(=O)[O-],96%
15,Cc1ccc(C(=O)C2=Cc3cc4ccccc4n3Cc3cnnn32)cc1,98.7%
16,O=[N+]([O-])c1cccc(-c2nc3sccn3c2-c2ccnc(NCCCNS(=O)(=O)c3ccc(Cl)cc3)n2)c1,116%
17,CCCCCCCCCCCCNC(=O)[C@H]1CSC(c2cc(Br)cs2)N1 (stereo partly drawn),54.3%
18,NC(=O)CCCN1C/C(=C\c2ccccc2)C(=O)c2ccccc21,93.8%
19,CCCCCCCCC(C)OC(=O)c1nn(C(C)=O)c2ccccc12 (stereo not drawn),98%
20,O=C(CSC1CCc2ccccc21)N/N=C/c1ccccc1O (stereo not drawn),66.7%

row,SMILES,growth
1,C=C1c2nc3ccccc3n2C=C(c2ccc(Cl)cc2)N1Cc1ccccc1,89.2%
2,COc1ccc2[nH]c(C(=O)OCc3ccc4c(Cl)cc(Cl)c(O)c4n3)cc2c1,-39.7% (active)
3,C=C[C@@H]1C[C@@H]2Cc3cc(F)ccc3N1O2,95.3%
4,C=CCSc1n[nH]c(-c2cccs2)n1,117%
5,NC(=N\N=C/c1ccc(O)cc1)/C(N)=N\N=C/c1ccc(O)cc1,51%
6,C=C[C@@H]1C[C@H](O)Cc2cc(F)ccc2N1,96.2%
7,COc1ccc(-c2cnoc2-c2ccc(OC)cc2O)cc1,32%
8,CN(C)c1oc(C2OC2c2ccccc2)nc1C#N (stereo not drawn),97.3%
9,ClC(Cl)c1nc(-c2cccnc2)n2nc(-c3ccccc3)cc2n1,-68.7% (active)
10,COc1cc(-c2nn(-c3cccc(NC(=O)Nc4cccc(C(F)(F)F)c4)c3)cc2-c2ccncc2)ccc1Cl,-18.4% (active)
11,CCN(CC)CCOc1ccc(/C(=C(/C)c2ccccc2)c2ccc(OC(C)=O)cc2)cc1,103%
12,O=C(/C=C/c1cc(-c2ccc3c(c2)OCO3)n[nH]1)c1ccc2c(c1)OCO2,106%
13,S=C(S)NCCc1c[nH]c2ccccc12,115%
14,c1ccc(Nc2nc(Nc3ccccc3)nc(Nc3ccccc3)n2)cc1,85.6%
15,C=C1CCC2C3(C)COC(c4c(OC)cccc4OC)OC3CCC2(C)C1C/C=C1/C(=O)OCC1O (stereo not drawn),113%
16,Cc1cc(N/N=C/c2nc(-c3ccccc3)oc2C)c2cc(Cl)ccc2n1,-77.4% (active)
17,Nc1cccc(-c2nc3sccn3c2-c2ccnc(NCCCNS(=O)(=O)c3cccc4ccccc34)n2)c1,60.7%
18,CCOC(=O)c1c(NS(=O)(=O)c2ccc(C)cc2)sc2c1CCC1(C2)OCCO1,92%
19,COc1ccc(Nc2ncccc2C(=O)NCc2cn(Cc3cccc(Oc4ccccc4)c3)nn2)cc1,41.7%

# Test system: KM12 colon
# Experiment: as above
# Conditions: 10 µM unless noted
row,SMILES,growth
1,COc1cc([N+](=O)[O-])c2ncccc2c1O,-2.23% (active)
2,Brc1ccc(-c2[nH]ncc2-c2c[nH]c3ccccc23)cc1,94.3%
3,COc1ccc(C2C(C#N)=C(N)Oc3c2ccc2ccccc32)cc1 (stereo not drawn),29%
4,CNc1ccc(Br)c2c1C(=O)c1ccccc1C2=O,107%
5,c1cc2[nH]ncc2cc1-c1nc2ccc3[nH]ncc3c2c2c1CCC2,31.4%
6,O=C(Nc1ccncc1)C(=O)c1cn(S(=O)(=O)c2ccccc2F)c2ccccc12,19.2%
7,O=C1/C(=C/c2ccc([N+](=O)[O-])cc2)CN(C(=O)CCN2CCC(=NO)CC2)C/C1=C\c1ccc([N+](=O)[O-])cc1,-55.3% (active)
8,O=C(O)COc1ccc(-c2cssc2=S)cc1,109%
9,N=C(N)c1ccc(-c2ccc(-c3ccc4ccccc4c3)s2)cc1,40.7%
10,CC(=O)OC[C@]12CC[C@H]3[C@@H](C[C@H]4O[C@]45CC=CC(=O)[C@]35C)[C@]1(O)CC[C@@]2(O)[C@@](C)(O)C1CC(C)=C(C)C(=O)O1 (stereo partly drawn),-70.8% (active)
11,Cc1ccc(-c2cc3nc(-c4ccccc4)nc(C(Cl)Cl)n3n2)cc1,-83.6% (active)
12,CCN(CC)c1ccc(N=O)cc1,40.3%
13,Oc1ccccc1/C=N/NC(=S)NC1CC2C=CC1C2 (stereo not drawn),53%
14,CCCCCCCCCCCC(=O)NCCC[N+](C)(C)CC(=O)[O-],86.6%
15,Cc1ccc(C(=O)C2=Cc3cc4ccccc4n3Cc3cnnn32)cc1,83.4%
16,O=[N+]([O-])c1cccc(-c2nc3sccn3c2-c2ccnc(NCCCNS(=O)(=O)c3ccc(Cl)cc3)n2)c1,39.2%
17,CCCCCCCCCCCCNC(=O)[C@H]1CSC(c2cc(Br)cs2)N1 (stereo partly drawn),-55.3% (active)
18,NC(=O)CCCN1C/C(=C\c2ccccc2)C(=O)c2ccccc21,101%
19,CCCCCCCCC(C)OC(=O)c1nn(C(C)=O)c2ccccc12 (stereo not drawn),103%
20,O=C(CSC1CCc2ccccc21)N/N=C/c1ccccc1O (stereo not drawn),41%

row,SMILES,growth
1,C=C1c2nc3ccccc3n2C=C(c2ccc(Cl)cc2)N1Cc1ccccc1,86.9%
2,COc1ccc2[nH]c(C(=O)OCc3ccc4c(Cl)cc(Cl)c(O)c4n3)cc2c1,-31% (active)
3,C=C[C@@H]1C[C@@H]2Cc3cc(F)ccc3N1O2,108%
4,C=CCSc1n[nH]c(-c2cccs2)n1,111%
5,NC(=N\N=C/c1ccc(O)cc1)/C(N)=N\N=C/c1ccc(O)cc1,23.6%
6,C=C[C@@H]1C[C@H](O)Cc2cc(F)ccc2N1,100%
7,COc1ccc(-c2cnoc2-c2ccc(OC)cc2O)cc1,19.2%
8,CN(C)c1oc(C2OC2c2ccccc2)nc1C#N (stereo not drawn),103%
9,ClC(Cl)c1nc(-c2cccnc2)n2nc(-c3ccccc3)cc2n1,2.3% (active)
10,COc1cc(-c2nn(-c3cccc(NC(=O)Nc4cccc(C(F)(F)F)c4)c3)cc2-c2ccncc2)ccc1Cl,-27.8% (active)
11,CCN(CC)CCOc1ccc(/C(=C(/C)c2ccccc2)c2ccc(OC(C)=O)cc2)cc1,102%
12,O=C(/C=C/c1cc(-c2ccc3c(c2)OCO3)n[nH]1)c1ccc2c(c1)OCO2,94.6%
13,S=C(S)NCCc1c[nH]c2ccccc12,96.7%
14,c1ccc(Nc2nc(Nc3ccccc3)nc(Nc3ccccc3)n2)cc1,84.4%
15,C=C1CCC2C3(C)COC(c4c(OC)cccc4OC)OC3CCC2(C)C1C/C=C1/C(=O)OCC1O (stereo not drawn),9.36% (active)
16,Cc1cc(N/N=C/c2nc(-c3ccccc3)oc2C)c2cc(Cl)ccc2n1,-83.3% (active)
17,Nc1cccc(-c2nc3sccn3c2-c2ccnc(NCCCNS(=O)(=O)c3cccc4ccccc34)n2)c1,23.6%
18,CCOC(=O)c1c(NS(=O)(=O)c2ccc(C)cc2)sc2c1CCC1(C2)OCCO1,88.8%
19,COc1ccc(Nc2ncccc2C(=O)NCc2cn(Cc3cccc(Oc4ccccc4)c3)nn2)cc1,20.2%
